Reference: PubChem BioAssay (NCI)
About 79,000 compounds went through this panel and 15% of them were active in at least one assay; those are over-represented in the sample as a whole. The source made the active and inactive calls. Rule as the data show it: active = growth inhibition above about 70%; inactive = the rest.

Assays:
[1] = NCI Yeast Anticancer Drug Screen. Data for the rad50 strain (AID 155);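 also: 0% = growth of vehicle-only cultures of the same strain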; conditions: S. cerevisiae rad50 strain growth inhibition, active compounds read high
Summary of the method: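 Cells are treated with compound, grown, and their growth is then scored against vehicle-only cultures of the same repair-deficient yeast strain.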

[2] = NCI Yeast Anticancer Drug Screen. Data for the mec2-1 strain (AID 157); conditions: S. cerevisiae mec2-1 strain, active compounds read high
Summary of the method: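 Readout is yeast growth inhibition, normalised to vehicle-treated controls, in the mec2-1 strain exposed to compound.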

[3] = NCI Yeast Anticancer Drug Screen. Data for the sgs1 mgt1 strain (AID 161);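 also: 0% = growth of cultures given vehicle only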; conditions: S. cerevisiae sgs1 mgt1 strain, active compounds read high
Summary of the method: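 Yeast cells carrying a defined DNA-repair defect were exposed to test compounds. Growth inhibition was measured relative to vehicle-treated controls.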

[4] = NCI Yeast Anticancer Drug Screen. Data for the cln2 rad14 strain (AID 165);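 also: 0% = growth equal to vehicle treated cultures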; conditions: S. cerevisiae cln2 rad14 strain, active compounds read high
Summary of the method: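 Relative to vehicle controls, growth inhibition of compound-treated cln2 rad14 yeast was recorded.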

[5] = NCI Yeast Anticancer Drug Screen. Data for the bub3 strain (AID 167); conditions: S. cerevisiae bub3 mutant strain, active compounds read high
Summary of the method: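 Part of a panel of yeast mutants defective in DNA damage repair or cell cycle regulation. Each strain is grown with compound, and inhibition is calculated relative to solvent-treated cultures.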

[6] = NCI Yeast Anticancer Drug Screen. Data for the mlh1 rad18 strain (AID 175); conditions: S. cerevisiae mlh1 rad18 strain growth inhibition, active compounds read high
Summary of the method: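 Test agents were incubated with a yeast strain of defined genotype (DNA damage repair defect). Inhibition of growth was derived by comparison with vehicle-exposed cultures.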

[7] = at 5.0 µM (retest, dose inferred, filed as 0.5)
[8] = at 50.0 µM (retest, dose inferred, filed as 5.0)

Measured: growth inhibition

CC1(C)CC([P+](c2ccccc2)(c2ccccc2)c2ccccc2)=NN1
inactive: [1]; [7] 66% | [2]; [7] 41% | [3]; [7] 60% | [4]; [7] 48% | [4]; at 50.0 µM 46% | [6]; [7] 56%
active: [1]; [8] 91% | [1]; at 50.0 µM 76.2% | [2]; [8] 84% | [2]; at 50.0 µM 77.5% | [3]; [8] 89% | [3]; at 50.0 µM 79.5% | [4]; [8] 81% | [5]; [7] 71% | [5]; [8] 91% | [5]; at 50.0 µM 83.5% | [6]; [8] 83% | [6]; at 50.0 µM 79.5%

O=C1C2(Cl)C(Cl)=C(Cl)C1(Cl)C1(Cl)C(Cl)=C(Cl)C(=O)C21Cl (stereo not given)
active: [1]; [8] 88% | [1]; at 50.0 µM 98.2% | [2]; [8] 92% | [3]; [8] 92% | [4]; [8] 89% | [4]; at 50.0 µM 76.4% | [5]; [8] 92% | [6]; [8] 90%
inactive: [1]; [7] 55% | [2]; [7] 45% | [2]; at 50.0 µM 54.2% | [3]; [7] 45% | [3]; at 50.0 µM 39.8% | [4]; [7] 19% | [5]; [7] 21% | [5]; at 50.0 µM 28.4% | [6]; [7] 66% | [6]; at 50.0 µM 61.2%

C[C-](O)O.O/C(=C\[C-](O)c1ccccc1)c1ccccc1.O/C(=C\[C-](O)c1ccccc1)c1ccccc1.[Nd+3] (stereo not given)
active: [1]; at 50.0 µM 90.1% | [2]; at 50.0 µM 92.7% | [3]; at 50.0 µM 93.3% | [4]; at 50.0 µM 88.7% | [5]; at 50.0 µM 90.2% | [6]; at 50.0 µM 85.9%
inactive: [1]; [7] 36% | [1]; [8] 36% | [2]; [7] 36% | [2]; [8] 36% | [3]; [7] 42% | [3]; [8] 42% | [4]; [7] 21% | [4]; [8] 21% | [5]; [7] 20% | [5]; [8] 20% | [6]; [7] 30% | [6]; [8] 30%

Cc1cc(Cl)c(O)c(-c2cc(-c3cccc([N+](=O)[O-])c3)c3c(N)[nH]c(=S)nc3n2)c1
inactive: [1]; [7] -6% | [1]; [8] 46% | [1]; at 50.0 µM 28.6% | [2]; [7] -6% | [2]; [8] 23% | [2]; at 50.0 µM 23.2% | [3]; [7] 3% | [3]; [8] 38% | [3]; at 50.0 µM 20.3% | [4]; [7] 12% | [4]; [8] 33% | [4]; at 50.0 µM 55% | [5]; [7] -5% | [5]; [8] 45% | [5]; at 50.0 µM -6.15% | [6]; [7] 5% | [6]; [8] 50% | [6]; at 50.0 µM 25.8%

OC(CCl)COc1c(Cl)c(Cl)c(Cl)c(Cl)c1Cl (stereo not given)
active: [3]; at 50.0 µM 93%
inactive: [1]; [7] -3% | [1]; [8] 7% | [1]; at 50.0 µM -1% | [2]; [7] -1% | [2]; [8] 10% | [2]; at 50.0 µM 4.55% | [3]; [7] -4% | [3]; [8] 3% | [4]; [7] 2% | [4]; [8] 9% | [4]; at 50.0 µM -32.7% | [5]; [7] 0% | [5]; [8] 16% | [5]; at 50.0 µM 11.4% | [6]; [7] -3% | [6]; [8] 5% | [6]; at 50.0 µM 13.6%
